Reference: PubChem BioAssay AID624388 (National Center for Advancing Translational Sciences (NCATS), 2012)

Target: Pyruvate kinase PKLR (Homo sapiens) (UniProt P30613)
Assay: qHTS for Activators of Human Muscle Isoform 2 Pyruvate Kinase (PK): Extended Characterization using Reticulocyte PK Probe 2
Conditions: purified hPK-R, ATP production, Kinase-Glo luminescence; series mostly up to 58 µM; activity change, positive = activation: at the top concentration; active = well fitted curve in the direction sought with a large enough effect; inactive = no such curve, though single readings can be large or run the other way
From the text: Human pyruvate kinase reticulocyte (hPK-R) enzyme was supplied as a highly purified (>95% pure) preparation from Structural Genomics Consortium in Toronto (Ontario, Canada) and assayed for its ability to generate ATP from ADP using phosphoenolpyruvate (PEP) as a substrate. ATP generation was detected in a coupled reaction by luciferase-mediated luminescence, an ATP-dependent process. Pyruvate kinase substrates, PEP and ADP, were present in the assay at Km and approximately 10-fold below Km respectively. The enzyme was assayed at an intermediate level of activity to screen for both inhibitors and activators. NIH Chemical Genomics Center [NCGC] NIH Molecular Libraries Probe Centers Network [MLPCN] MLPCN Grant: MH085679 Assay Submitter (PI): Matthew G. Vander Heiden, Harvard Medical School
Three uL of substrate mix (at r.t.) in assay buffer (50 mM Imidazole pH7.2, 50 mM KCl, 7 mM MgCl2, 0.01% Tween 20, 0.05% BSA) was dispensed into white solid bottom 1,536 well microtiter plates so that the final concentrations of substrates in the assay were 0.1 mM ADP and 0.5 mM PEP. 23 nL of compound were delivered by a pin tool and 1 uL of enzyme mix (final concentration of 0.1 nM) in assay buffer (4 degree Celsius) was added. Plates were incubated at room temperature for 1 hour. Two uL of detection mix (Kinase-Glo, Promega; at 4 degree Celsius protected from light) was added and luminescence read by a ViewLux (Perkin Elmer) at 1 second exposure/plate. Data were normalized to the uninhibited (row 31). Additionally, a no enzyme and 5-fold enzyme control was dispensed in row 32, split equally between the two conditions.

Chain of Pyruvate kinase PKLR (Homo sapiens) (P30613 whole entry, looked up, canonical isoform): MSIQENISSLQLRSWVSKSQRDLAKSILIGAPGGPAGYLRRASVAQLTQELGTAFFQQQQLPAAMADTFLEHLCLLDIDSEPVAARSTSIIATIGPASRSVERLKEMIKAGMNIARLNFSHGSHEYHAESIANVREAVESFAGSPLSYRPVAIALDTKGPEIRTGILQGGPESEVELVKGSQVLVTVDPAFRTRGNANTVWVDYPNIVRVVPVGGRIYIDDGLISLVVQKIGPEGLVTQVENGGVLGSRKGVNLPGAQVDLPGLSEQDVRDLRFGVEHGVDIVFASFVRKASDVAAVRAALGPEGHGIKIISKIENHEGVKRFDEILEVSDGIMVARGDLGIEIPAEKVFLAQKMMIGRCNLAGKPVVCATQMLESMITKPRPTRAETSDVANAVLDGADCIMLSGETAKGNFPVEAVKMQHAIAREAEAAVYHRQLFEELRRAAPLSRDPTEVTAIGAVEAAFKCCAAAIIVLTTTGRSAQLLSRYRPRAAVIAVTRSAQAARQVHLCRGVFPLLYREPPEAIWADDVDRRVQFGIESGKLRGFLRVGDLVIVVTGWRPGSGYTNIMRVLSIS

Activity change, positive = activation, inactive:
Nc1cccc(S(=O)(=O)N2CCCN(S(=O)(=O)c3ccc4c(c3)OCCO4)CC2)c1 5.42%
O=S(=O)(c1ccc2c(c1)OCCO2)N1CCN(S(=O)(=O)c2c(F)cccc2F)CC1 -1.4%
COc1cccc(Cn2ncc3c4sc(S(C)=O)cc4n(C)c3c2=O)c1 (centres undefined) 11.4%
Cc1ccc(NS(=O)(=O)c2ccc3c(c2)CCC(=O)N3)cc1C 0.285%
